“And” between values parts separate entries of the source, which are not always exact repeats. Identical values can stand only once. Screen size: about 5,500 compounds; about 2,000 (36%) were called active. About 18% were inconclusive and are not listed. Cut-off read from the data, not from the text of the source: active = normalized growth mostly below about 0.91 (no sharp cut-off); inconclusive = no clear call, values can overlap the other calls; inactive = mostly above about 0.92. The list shows a part of the results.
Experiment: chemical genetic growth profiling, strain panel (AID 1159580);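 note: tested at 20 µM; growth read once vehicle control cultures reached saturation at 30 °C; 1 = growth at the plate median or of vehicle wells; lower values mean less growth of the strain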
Conditions: S. cerevisiae deletion strains, growth OD

Measured: normalized growth

S=c1nc[nH]c2nc[nH]c12
inactive: locus YAL013W, strain DEP1, stronger effect = lower value 0.996 | locus YAL021C, strain ccr4, stronger effect = lower value 1.02 | locus YAL026C, strain drs2, stronger effect = lower value 0.991 | locus YAL030W, strain snc1, stronger effect = lower value 1.02 | locus YBL061C, strain skt5, stronger effect = lower value 1.02 | locus YBR009C, strain hhf1, stronger effect = lower value 0.997 | locus YBR021W, strain FUR4, stronger effect = lower value 0.997 | locus YBR023C, strain chs3, stronger effect = lower value 1.02 | locus YBR171W, strain sec66, stronger effect = lower value 0.976 | locus YBR229C, strain ROT2, stronger effect = lower value 1 | locus YBR231C, strain swc5, stronger effect = lower value 1.02 | locus YBR279W, strain paf1, stronger effect = lower value 1 | locus YCL011C, strain gbp2, stronger effect = lower value 0.972 | locus YCL016C, strain dcc1, stronger effect = lower value 1.01 | locus YCL029C, strain bik1, stronger effect = lower value 0.976 | locus YCL069W, strain vba3, stronger effect = lower value 0.964 | locus YCR088W, strain abp1, stronger effect = lower value 0.977 | locus YDL005C, strain med2, stronger effect = lower value 0.988 | locus YDL035C, strain GPR1, stronger effect = lower value 1 | locus YDL040C, strain nat1, stronger effect = lower value 1.02 | locus YDL074C, strain BRE1, stronger effect = lower value 1 | locus YDL101C, strain DUN1, stronger effect = lower value 0.996 | locus YDL134C, strain PPH21, stronger effect = lower value 1.01 | locus YDL185W, strain tfp1, stronger effect = lower value 0.964 | locus YDL192W, strain arf1, stronger effect = lower value 0.974 | locus YDR001C, strain nth1, stronger effect = lower value 0.972 | locus YDR069C, strain doa4, stronger effect = lower value 1.02 | locus YDR101C, strain arx1, stronger effect = lower value 1 | locus YDR137W, strain rgp1, stronger effect = lower value 1.02 | locus YDR150W, strain NUM1, stronger effect = lower value 0.999 | locus YDR159W, strain sac3, stronger effect = lower value 0.985 | locus YDR162C, strain NBP2, stronger effect = lower value 0.996 | locus YDR195W, strain ref2 0.992 | locus YDR297W, strain sur2, stronger effect = lower value 1.02 | locus YDR318W, strain mcm21, stronger effect = lower value 0.977 | locus YDR334W, strain swr1, stronger effect = lower value 1.05 | locus YDR335W, strain msn5, stronger effect = lower value 1.01 | locus YDR388W, stronger effect = lower value 0.999 | locus YDR392W, strain spt3, stronger effect = lower value 1.01 | locus YDR502C, strain sam2, stronger effect = lower value 0.991 | locus YEL003W, strain gim4, stronger effect = lower value 0.963 | locus YEL037C, strain rad23, stronger effect = lower value 0.977 | locus YEL061C, strain CIN8 (second series), stronger effect = lower value 0.992 | locus YEL061C, strain CIN8, stronger effect = lower value 0.991 | locus YER015W, strain faa2, stronger effect = lower value 1.01 | locus YER016W, strain bim1, stronger effect = lower value 1 | locus YER110C, stronger effect = lower value 0.969 | locus YER111C, strain swi4, stronger effect = lower value 0.966 | locus YER155C, strain BEM2 (second series), stronger effect = lower value 0.963 | locus YER155C, strain BEM2, stronger effect = lower value 0.99 | locus YER167W, strain BCK2, stronger effect = lower value 0.987 | locus YFR010W, strain ubp6, stronger effect = lower value 0.987 | locus YGL078C, strain dbp3, stronger effect = lower value 0.984 | locus YGL086W, strain mad1, stronger effect = lower value 1.01 | locus YGL167C, strain pmr1, stronger effect = lower value 1.01 | locus YGL173C, strain kem1, stronger effect = lower value 1 | locus YGL227W, strain vid30, stronger effect = lower value 0.975 | locus YGL240W, strain doc1, stronger effect = lower value 1.01 | locus YGL248W, strain PDE1, stronger effect = lower value 0.995 | locus YGL253W, strain hxk2, stronger effect = lower value 1.02 | locus YGR078C, strain PAC10, stronger effect = lower value 1 | locus YGR135W, strain pre9, stronger effect = lower value 0.941 | locus YGR252W, strain gcn5, stronger effect = lower value 0.979 | locus YHR013C, strain ard1, stronger effect = lower value 1.06 | locus YHR027C, strain rpn1, stronger effect = lower value 1.01 | locus YHR030C, strain SLT2, stronger effect = lower value 0.999 and 1.02 | locus YHR079C, strain IRE1 (second series), stronger effect = lower value 0.983 | locus YHR079C, strain IRE1, stronger effect = lower value 1 | locus YHR094C, strain hxt1, stronger effect = lower value 0.987 | locus YHR129C, strain ARP1, stronger effect = lower value 1 | locus YHR142W, strain chs7, stronger effect = lower value 0.999 | locus YHR200W, strain rpn10, stronger effect = lower value 0.98 | locus YIL066C, strain RNR3, stronger effect = lower value 1 | locus YIL073C, strain SPO22, stronger effect = lower value 0.934 | locus YIL125W, strain kgd1, stronger effect = lower value 0.994 | locus YIR030C, strain dcg1, stronger effect = lower value 0.974 | locus YJL092W, strain hpr5, stronger effect = lower value 0.986 | locus YJL095W, strain BCK1 (second series), stronger effect = lower value 1.01 | locus YJL095W, strain BCK1, stronger effect = lower value 0.983 and 1.02 | locus YJL115W, strain asf1, stronger effect = lower value 0.972 | locus YJL129C, strain trk1, stronger effect = lower value 0.97 | locus YJL134W, strain LCB3, stronger effect = lower value 0.984 | locus YJL154C, strain vps35, stronger effect = lower value 0.967 | locus YJL164C, strain tpk1, stronger effect = lower value 0.988 | locus YJL166W, strain qcr8, stronger effect = lower value 1.01 | locus YJL168C, strain set2, stronger effect = lower value 0.989 | locus YJL187C, strain SWE1 (second series), stronger effect = lower value 0.997 | locus YJR043C, strain POL32, stronger effect = lower value 1 | locus YJR066W, strain TOR1, stronger effect = lower value 0.975
